Screens (PubChem BioAssay)
Fluor 339 460 = intrinsic fluorescence of library compounds, ex339/em460 – biochemical, MLSMR library, data from DPM-DC assay, artefact control, profiling panel; actives 5.5% (n = 65,000); fluorescence fold increase at 10 µM; compound autofluorescence, ex339/em460 nm, NADH buffer; hits give high values; 1 = no-compound wells, NADH background;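 active means at 10 µM, mean starting fluorescence two-fold or more over control wells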;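 further: signal is the first read of a kinetic run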
A340 absorber = absorbance at 340 nm | compound absorbance at 340 nm, fold over control | fold change at 10 µM | 65,000 tested, under 10 active | AID 708;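 active means at 10 µM dose, initial 340 nm absorbance at least 2 fold that of control wells; inactive means change under 2 fold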;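 further: initial absorbance extrapolated from kinetic A340 decline of NADH oxidation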
NADH enzymes = inhibition of NAD/NADH coupling enzymes, library profiling; coupled PK/LDH NADH assays, four targets; IC50, µM (titrated, usually from 10 µM), inactives show at the highest dose inhibition; actives 0.02% (n = 65,000);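 active means single-dose screening hits from any of four coupled enzyme assays that gave an IC50 when retested across doses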;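 further: the DPM-DC format reads NADH fluorescence rather than 340 nm absorbance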
Spn PMK inh = inhibitors of Streptococcus pneumoniae phosphomevalonate kinase; inhibition, % at 10 µM; purified PMK, PK/LDH-coupled NADH absorbance 340 nm; actives 0.49% (n = 65,000);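 active means top-ranked compounds by inhibition in the single 10 µM screen, taking a fixed number of the strongest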;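 further: 0% = full reaction with DMSO carrier and 100% = background rate without enzyme reaction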
MK inhibit = blocks S. pneumoniae mevalonate kinase; purified MK, PK/LDH-coupled NADH absorbance 340 nm; actives 0.48% (n = 65,000); inhibition, % at 10 µM;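 active means ranked among the strongest by inhibition in the single 10 µM screen, a fixed top-ranked set picked for dose follow-up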
Spn DPM-DC inh = blocks S. pneumoniae diphosphomevalonate decarboxylase. purified DPM-DC, PK/LDH coupled NADH fluorescence. calls only at 10 µM. actives 0.49% (n = 65,000);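 active means the 320 compounds with the highest percent inhibition in the single-dose primary screen, excluding strongly autofluorescent ones, cut at about 32% in these data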;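 further: kinetic rate of NADH fluorescence loss reporting ADP formed by the decarboxylase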
An asterisk follows results filed as active; i = inactive; / = no result given; + = active, no number. Hits are enriched below; roughly 6.3% of the tested compounds scored in any of these assays.

SMILES	Fluor 339 460	A340 absorber	NADH enzymes	Spn PMK inh	MK inhibit	Spn DPM-DC inh
CC1=C(C(=O)N2CCOCC2)C(c2ccsc2)C2=C(CCCC2=O)N1 (stereo not drawn)	2.9*	1.1	2%	4	10	/
NC(=O)CCN(Cc1ccccc1)S(=O)(=O)c1ccccc1	1.1	1	11%	28*	5	i
COc1cc(C(=O)OCC(=O)c2cc(C)n(C)c2C)cc(NC(=O)c2ccco2)c1OC	2.9*	1.1	11%	10	0	i
CC(=O)c1c(C)nc2ccc(Br)cc2c1C(=O)O	1	1.1	7%	13	8	i
Cc1ccc(NC(=O)c2oc3ccc(S(=O)(=O)N4CCOCC4)cc3c2C)cc1C	3.1*	1.1	5%	11	4	/
O=c1c2c([nH]c3ccccc13)C(=C1CCCC1)CC2	2.1*	1.1	0%	0	0	/
COC(=O)c1cc(Cc2ccc(N)c(C(=O)OC)c2)ccc1N	2.1*	1.1	5%	5	4	/
Cc1ccc(-c2c(C#N)c(N)nc3c2CCCCCC3)o1	2.2*	0.92	4%	6	2	/
CCOc1cccc(C(=O)Nc2cccc(-c3nnc(-c4ccc(C)cc4)o3)c2)c1	3.6*	1.4	1%	1	0	/
CC(=O)Nc1nc2n(n1)C(c1ccc(F)cc1)C=C(c1ccccc1)N2 (stereo not drawn)	3.4*	1.1	4%	0	8	/
COc1ccc(NC2CC(=O)NC2=O)cc1 (stereo not drawn)	1.1	1	9%	26*	0	i
COc1ccc(CNC(=O)C2CC(=O)N(c3ccc(OCC(=O)N4C(C)CCCC4C)cc3)C2)cc1 (stereo not drawn)	1.1	1	9%	11	10	i
CCOc1ccc(S(=O)(=O)Nc2ccccc2C(=O)NCc2ccco2)cc1	4.9*	1	6%	12	0	/
COc1ccccc1OCC(=O)NC1CCCCCC1	1.1	1	5%	8	6	i
CCn1c(SCC(=O)NC2CCCCC2)nnc1-c1cccs1	1.1	0.98	7%	10	11	i
COc1ccc2[nH]c(=O)c(CN(C(=O)c3ccncc3)C(C)C)cc2c1	1.7	1	5%	11	1	i
CCOC(=O)C1=C(C)NC2=C(C(=O)CC(C)(C)C2)C1c1cccc(C)n1 (stereo not drawn)	4.9*	1.1	9%	9	8	/
Cc1cc(NC(=O)CCC(=O)N(c2ccccc2)C2(C(=O)NC3CCCCC3)CCCC2)no1	1.1	0.98	8%	12	13	i
CCCCNc1cc(NC(C)=O)cc2cc(OC)c(OC)cc12	2.1*	1.1	6%	2	9	/
O=C(NCc1ccco1)c1nc2nc(-c3cccs3)cc(C(F)(F)F)n2n1	3.8*	1.2	1%	0	2	/
FC(F)(F)c1cc(-c2ccco2)nc(-n2cnc3ccccc32)n1	2.7*	1.1	11%	16	8	i
Cc1ccc(S(=O)(=O)NC(=O)COc2ccccc2C(N)=O)cc1	1.1	1.1	4%	2	11	i
CC(C)(C)NC(=O)COC(=O)c1snc(C(=O)NC2CCCCC2)c1N	2.1*	1	3%	10	4	/
CCOC(=O)C1CCN(Cc2cn[nH]c2-c2ccc(C)cc2)CC1	1.1	1	4%	8	3	i
Cc1cc(-c2ccccc2)nc(N2CCC(C(=O)NC(C)C)CC2)n1	3.3*	0.95	30%	14	0	+
SMILES	Fluor 339 460	A340 absorber	NADH enzymes	Spn PMK inh	MK inhibit	Spn DPM-DC inh
CC(=O)c1ccc(OCCCC(=O)OCC(=O)N2CCN(c3ccccc3)CC2)cc1	1.1	1	5%	11	3	i
CCOC(=O)c1cnn2c(C(F)F)cc(C3CC3)nc12	1.8	1.1	10%	7	2	i
COc1ccc2[nH]c3c(N4CCN(Cc5ccc6c(c5)OCO6)CC4)ncnc3c2c1	2.3*	1.1	5%	0	9	/
O=C(c1oc2ccccc2c1CSCc1ccccc1)N1CCN(c2ncccn2)CC1	1	1	6%	14	0	i
NC(=O)c1oc2ccccc2c1NC(=O)c1ccco1	1.1	1.1	1%	0	3	i
O=C(O)Cn1c(-c2ccccc2)nc2ccccc21	1	1	8%	15	9	i
Cc1ccc2c(c1)C(N1CCCC1=O)CC(c1ccco1)N2 (stereo not drawn)	2.6*	1	1%	0	5	i
O=C(Nc1ccc(N2CCN(C(=O)c3ccccc3)CC2)cc1)c1cc2ccccc2o1	2.4*	1.1	2%	6	0	i
C=C1Cn2c(nnc2-c2ccc(Cl)cc2)S1	1.1	1	4%	4	7	i
